Measured values from the supplement of paper PMC7156485.
± gives the standard deviation of the averaged measurements.

What was measured:
Conditions in all cases: concentration: 10 µM; 24 h
HCC1569 [1] = experiment: cell number relative to DMSO (% of DMSO); higher = more cells (less growth inhibition / toxicity)
Summary of the method: (§1)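 Using 384-well plates with 800 cells per well in RPMI plus 10% FBS, HCC1569 and TDF cells were exposed to compounds at 10 µM, in triplicate, for 24 h at 37 °C. Imaging of six fields per well at ×10 followed H1.0 and DAPI staining. The reported quantity, H1.0 nuclear intensity or cell number, is a median of replicates given as percent of the plate control, and HCC1569 values were smoothed for positional effects.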

TDF [2] = experiment: as above
Summary of the method: as §1

TDF [3] = experiment: H1.0 immunofluorescence intensity relative to DMSO (% of DMSO); higher = stronger H1.0 induction, active = 120 or more
Summary of the method: as §1

HCC1569 [4] = experiment: H1.0 immunofluorescence intensity relative to DMSO (% of DMSO); higher = stronger H1.0 induction, active = 140 or more
Summary of the method: as §1

HCC1569 [5] = experiment: H1.0 immunofluorescence intensity relative to DMSO (% of DMSO); higher = stronger H1.0 induction
Summary of the method: as §1

TDF [6] = experiment: as above
Summary of the method: as §1
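For H1.0 immunofluorescence intensity relative to DMSO in this document: TDF is a line of transformed human dermal fibroblasts of mesenchymal origin.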
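For cell number relative to DMSO in this document: TDF denotes transformed human dermal fibroblasts of mesenchymal origin.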

Compound | cell number (HCC1569 [1]) | cell number (TDF [2]) | H1.0 immunofluorescence intensity (TDF [3]) | H1.0 immunofluorescence intensity (HCC1569 [4]) | H1.0 immunofluorescence intensity (HCC1569 [5]) | H1.0 immunofluorescence intensity (TDF [6])
CC(=O)O.CSC(N)=NCCCC(N)C(=O)O [S-Methyl-L-thiocitrulline acetate] | 99.4 | 108 | 92 (inactive) | 97.5 (inactive) | – | –
CC1CCC2C(C)C(OC(=O)CCC(=O)O)OC3OC4(C)CCC1C32OO4 (centres undefined) [Artesunate] | 87.2 ± 1.8 | 88.2 ± 5.5 | 99.1 (inactive) | 124 (inactive) | – | –
Cc1cnc(-c2cc(N3CCN(C(=O)CCS(C)(=O)=O)CC3)ncc2Cl)c(C)c1.Cl | 103 | 103 | 83.9 (inactive) | 104 (inactive) | – | –
Nc1ccc(C(=O)O)c(O)c1 [4-Aminosalicylic acid] | 105 | 98.2 | – | – | – | –
CC(=O)NCC1CN(c2ccc(N3CCOCC3)c(F)c2)C(=O)O1 (centres undefined) [Linezolid] | 104 | 99.7 | 93.4 (inactive) | 110 (inactive) | – | –
COC(=O)CNC(=O)C(=O)OC [methyl 2-(2-methoxy-2-oxoethylamino)-2-oxoacetate] | 96.5 | 109 | 99.2 (inactive) | 101 (inactive) | – | –
S=C([S-])OC1CC2CC1C1CCCC21.[K+] (centres undefined) | 102 | 97.1 | 90.2 (inactive) | 98.2 (inactive) | – | –
CCCCCCC=CCCCCCCCCC(=O)O [10(E)-Heptadecenoic acid] | 97.6 | 95.4 | 98.4 (inactive) | 98.8 (inactive) | – | –
CC1=CC(=O)C(C(C)C)=CC1=O [Thymoquinone] | 104 ± 1.4 | 102 ± 3.6 | 93.5 (inactive) | 93.3 (inactive) | – | –
O=C(O)CCCCC1CCSS1 (racemic) | 104 | – | – | – | – | –
CCCCCCCCC=CCCCCCCCC(=O)NCCc1ccc(O)c(O)c1 [Oleoyl dopamine] | 98.1 | 88.4 | 103 (inactive) | 118 (inactive) | – | –
CC(=O)O/N=C1\C(=O)N(Cc2cc(Cl)ccc2Cl)c2ccc(Cl)cc21 | 99.5 | 107 | 97.2 (inactive) | 99.5 (inactive) | – | –
NC(=O)CC[C@H](N)C(=O)O [L-Glutamine] | 100 | 112 | 91.4 (inactive) | 105 (inactive) | – | –
CC(=O)c1ccc(NC2=C(Cl)C(=O)c3ccccc3C2=O)cc1 [2-(4-acetylanilino)-3-chloronaphthoquinone] | 17.7 | 8.89 | 150 (active) | 178 (active) | – | –
O=[N+]([O-])c1ccc(CSc2ncnc3c2ncn3C2OC(CO)C(O)C2O)cc1 (stereo not drawn) [S-(4-Nitrobenzyl)-6-thioinosine] | 99 | 111 | 92.2 (inactive) | 80.6 (inactive) | – | –
CCOC(=O)C12CC1C(=NO)c1ccccc1O2 (centres undefined) | 100 | 105 | 93.9 (inactive) | 97.2 (inactive) | – | –
CCN(CC)CCNC(=O)c1cc(Cl)c(N)cc1OC.Cl [Metoclopramide hydrochloride] | 107 | 106 | 94.3 (inactive) | 87.4 (inactive) | – | –
Cc1cccc(C(=O)NCN2CCN(c3ccccc3C#N)CC2)c1.O=C(O)C=CC(=O)O [PD 168,077 maleate] | 105 | 107 | 97.3 (inactive) | 99.3 (inactive) | – | –
N=C([NH3+])N1CCc2ccccc2C1.N=C([NH3+])N1CCc2ccccc2C1.O=S(=O)([O-])[O-] [Debrisoquin sulfate] | 104 | 107 | 101 (inactive) | 101 (inactive) | – | –
O=c1[nH]c(=O)n(C2CCCO2)cc1F (centres undefined) [Ftorafur] | 104 | 102 | 99.6 (inactive) | 103 (inactive) | – | –
O=c1ncnc2[nH][nH]cc1-2 [Allopurinol] | 103 | 109 | 97.1 (inactive) | 88.4 (inactive) | – | –
CC12CC3CC(C)(C1)CC(N)(C3)C2.Cl [Memantine.HCl] | 94.8 | 102 | 90.8 (inactive) | 100 (inactive) | – | –
CC(=O)N[C@@H](CS)C(N)=O | 109 | 93.6 | – | – | 103 (inactive) | 96.2 (inactive)
Cc1nccn1CC1CCc2c(c3ccccc3n2C)C1=O (centres undefined) [Ondansetron] | 103 | 104 | 95.4 (inactive) | 118 (inactive) | – | –
CCN(c1nc(N)c(C(=O)N=C(N)N)nc1Cl)C(C)C [5-(N-Ethyl-N-isopropyl)amiloride] | 103 | 95 | 97.2 (inactive) | 91 (inactive) | – | –
COc1ccccc1NC(=O)Nc1nc(-c2cccnc2)nc2ccccc12 | 97.6 | 102 | 95.1 (inactive) | 104 (inactive) | – | –
